Experimental data as given in PubChem BioAssay (NCI).
About 79,000 compounds went through this panel and 15% of them were active in at least one assay; those are over-represented in the sample as a whole. Active and inactive are the calls of the source. Cut-off read from the data, not from the text of the source: active = growth inhibition above about 70%; inactive = the rest.

Assays:
[1] = NCI Yeast Anticancer Drug Screen. Data for the rad50 strain (AID 155);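 note: 0% = growth of vehicle-only cultures of the same strain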; details: S. cerevisiae rad50 strain growth inhibition, hits give high values
How it was run: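 Genetically altered yeast (DNA repair pathway); compound treatment; growth inhibition vs vehicle ctrl.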

[2] = NCI Yeast Anticancer Drug Screen. Data for the mec2-1 strain (AID 157); details: S. cerevisiae mec2-1 strain, hits give high values
How it was run: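 Each compound was tested on mec2-1 yeast, a strain altered in DNA damage repair or cell cycle control. Growth inhibition is reported relative to vehicle.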

[3] = NCI Yeast Anticancer Drug Screen. Data for the sgs1 mgt1 strain (AID 161);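 note: 0% = growth of cultures given vehicle only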; details: S. cerevisiae sgs1 mgt1 strain, hits give high values
How it was run: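 Read-out: growth inhibition vs vehicle controls. Cells: mutant yeast strain deficient in DNA damage repair.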

[4] = NCI Yeast Anticancer Drug Screen. Data for the cln2 rad14 strain (AID 165);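 note: 0% = growth equal to vehicle treated cultures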; details: S. cerevisiae cln2 rad14 strain, hits give high values
How it was run: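 Test compounds were added to cln2 rad14 yeast cultures; inhibition of growth was then determined by comparison with vehicle treatment.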

[5] = NCI Yeast Anticancer Drug Screen. Data for the bub3 strain (AID 167); details: S. cerevisiae bub3 mutant strain, hits give high values
How it was run: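 Yeast carrying a defined mutation is treated with each compound, and growth is compared with that of vehicle-exposed cells to give inhibition.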

[6] = NCI Yeast Anticancer Drug Screen. Data for the mlh1 rad18 strain (AID 175); details: S. cerevisiae mlh1 rad18 strain growth inhibition, hits give high values
How it was run: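 Inhibition values reflect reduced growth of mutant yeast versus vehicle-treated controls following compound exposure; the mutations affect DNA damage repair.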

[7] = at 5.0 µM (retest, dose inferred, filed as 0.5)
[8] = at 50.0 µM (retest, dose inferred, filed as 5.0)

Measured: growth inhibition

O=C(NNc1ccccc1)c1cccc([N+](=O)[O-])c1
inactive: [1]; [7] 23% | [2]; [7] 31% | [3]; [7] 39% | [4]; [7] 28% | [5]; [7] 29% | [6]; [7] 29%
active: [1]; [8] 98% | [1]; at 50.0 µM 98.2% | [2]; [8] 99% | [2]; at 50.0 µM 98.5% | [3]; [8] 99% | [3]; at 50.0 µM 98.8% | [4]; [8] 98% | [4]; at 50.0 µM 93.7% | [5]; [8] 99% | [5]; at 50.0 µM 99.4% | [6]; [8] 98% | [6]; at 50.0 µM 98.8%

[Cl][Sn]([O][Sn]([Cl])([c]1ccccc1)[CH]1CCCCC1)([c]1ccccc1)[CH]1CCCCC1 (stereo not given)
active: [1]; [8] 97% | [1]; at 50.0 µM 88% | [2]; [8] 99% | [2]; at 50.0 µM 90.3% | [3]; [8] 99% | [3]; at 50.0 µM 90.8% | [4]; [8] 98% | [4]; at 50.0 µM 90.1% | [5]; [8] 99% | [5]; at 50.0 µM 89.6% | [6]; [8] 97% | [6]; at 50.0 µM 92%
inactive: [1]; [7] 6% | [2]; [7] 7% | [3]; [7] 12% | [4]; [7] -11% | [5]; [7] 2% | [6]; [7] 5%

O=C(O)c1ccc2c(O)c3ccccc3c(O)c2c1
inactive: [1]; [7] 3% | [2]; [7] 1% | [2]; [8] 41% | [3]; [7] 3% | [3]; [8] 52% | [4]; [7] 4% | [4]; [8] 50% | [5]; [7] 21% | [5]; [8] 57% | [6]; [7] 5% | [6]; [8] 65%
active: [1]; [8] 72% | [1]; at 50.0 µM 99.6% | [2]; at 50.0 µM 99.5% | [3]; at 50.0 µM 99.6% | [4]; at 50.0 µM 93.5% | [5]; at 50.0 µM 99.5% | [6]; at 50.0 µM 99.2%

CC(CCCOC(c1ccccc1)(c1ccccc1)c1ccccc1)OC(=O)Nc1ccccc1 (stereo not given)
active: [1]; [7] 85% | [1]; [8] 85% | [1]; at 50.0 µM 83.9% | [2]; [7] 81% | [2]; [8] 81% | [2]; at 50.0 µM 85.8% | [3]; at 50.0 µM 84% | [4]; [7] 92% | [4]; [8] 92% | [4]; at 50.0 µM 83% | [5]; at 50.0 µM 79.7% | [6]; [7] 93% | [6]; [8] 93% | [6]; at 50.0 µM 81.5%
inactive: [3]; [7] 63% | [3]; [8] 63% | [5]; [7] 69% | [5]; [8] 69%

Cc1cccc2c(CC(=O)O)cccc12
inactive: [1]; [7] -5% | [2]; [7] 7% | [3]; [7] 1% | [3]; at 50.0 µM 52.5% | [4]; [7] 19% | [4]; [8] 61% | [5]; [7] -1% | [6]; [7] 4%
active: [1]; [8] 78% | [1]; at 50.0 µM 78.7% | [2]; [8] 82% | [2]; at 50.0 µM 77.7% | [3]; [8] 81% | [4]; at 50.0 µM 71.8% | [5]; [8] 95% | [5]; at 50.0 µM 75% | [6]; [8] 88% | [6]; at 50.0 µM 78.5%

CSC(=S)N/N=C(\C)c1ccc[nH]1
inactive: [1]; [7] -2% | [2]; [7] 0% | [3]; [7] 13% | [4]; [7] -13% | [5]; [7] 0% | [6]; [7] 2%
active: [1]; [8] 96% | [1]; at 50.0 µM 83.8% | [2]; [8] 96% | [2]; at 50.0 µM 90.8% | [3]; [8] 96% | [3]; at 50.0 µM 79.7% | [4]; [8] 92% | [4]; at 50.0 µM 72.6% | [5]; [8] 97% | [5]; at 50.0 µM 90.2% | [6]; [8] 77% | [6]; at 50.0 µM 85.7%

O=C(/C(Cl)=N/O)c1ccccc1
inactive: [2]; [7] 47% | [3]; [7] 51% | [3]; at 50.0 µM 49.3% | [4]; [7] 38% | [4]; at 50.0 µM 58% | [6]; [7] 62% | [6]; at 50.0 µM 50%
active: [1]; [7] 80% | [1]; [8] 99% | [1]; at 50.0 µM 98.8% | [2]; [8] 100% | [2]; at 50.0 µM 99.2% | [3]; [8] 99% | [4]; [8] 99% | [5]; [7] 91% | [5]; [8] 99% | [5]; at 50.0 µM 99% | [6]; [8] 99%

CCOC(=O)C1CCN(Cc2ccccc2)CC1=O (stereo not given)
inactive: [1]; [7] 61% | [2]; [7] 61% | [3]; [7] 68% | [4]; [7] 49% | [6]; [7] 49%
active: [1]; [8] 89% | [1]; at 50.0 µM 90% | [2]; [8] 92% | [2]; at 50.0 µM 91.3% | [3]; [8] 99% | [3]; at 50.0 µM 92.4% | [4]; [8] 100% | [4]; at 50.0 µM 90.2% | [5]; [7] 81% | [5]; [8] 98% | [5]; at 50.0 µM 90.7% | [6]; [8] 87% | [6]; at 50.0 µM 90.8%

O=C(/C=C(\C(=O)c1ccccc1)N(/C(=C/C(=O)c1ccccc1)C(=O)c1ccccc1)c1ccccc1)c1ccccc1
active: [1]; at 50.0 µM 92.2% | [2]; at 50.0 µM 88.8% | [3]; at 50.0 µM 90.8% | [4]; at 50.0 µM 83.5% | [5]; at 50.0 µM 88.4% | [6]; at 50.0 µM 92.7%
inactive: [1]; [7] 2% | [1]; [8] 30% | [2]; [7] -3% | [2]; [8] 13% | [3]; [7] -5% | [3]; [8] 30% | [4]; [7] -2% | [4]; [8] -21% | [5]; [7] 0% | [5]; [8] 34% | [6]; [7] 0% | [6]; [8] 12%

COc1ccc(C(=O)c2cc(Br)ccc2O)cc1
active: [1]; at 50.0 µM 89.3% | [2]; at 50.0 µM 71.9% | [3]; at 50.0 µM 84% | [5]; at 50.0 µM 94.5% | [6]; at 50.0 µM 90.1%
inactive: [1]; [7] -3% | [1]; [8] 4% | [2]; [7] -6% | [2]; [8] 4% | [3]; [7] -1% | [3]; [8] 18% | [4]; [7] -20% | [4]; [8] -9% | [4]; at 50.0 µM 46% | [5]; [7] 3% | [5]; [8] 11% | [6]; [7] -1% | [6]; [8] -2%
